Several values for one entry are separate records, joined by “and”; a condition that tells them apart may be missing. Equal entries are not always repeated. Results filed as inconclusive are left out. Where a call stands in place of a potency, no number is given. Where a structure was tested more than once in an assay, its records may differ in their call. Activity calls are given as the source filed them. Unless noted, calls follow the shape of the dose curve; as a rule, active = well fitted curve in the direction sought with a large enough effect in the repeat runs; inconclusive = weak or mixed curves; inactive = no such curve, though single readings can be large; an effect the other way counts as inactive or inconclusive.
Key:
[1] = qHTS assay to identify small molecule agonists of the RXR signaling pathway - cell viability counter screen (AID 1159529); also: nearly all actives have a fitted effect of over 50% in size; also: potency is read from the fitted curve at half-maximal effect
Outline: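 CellTiter-Glo luminescence gave viability in the wells also read for beta-lactamase. Cells (RXR-alpha-UAS-bla HEK 293T, 2% charcoal-stripped FBS medium) had 5 hr plating, then 16 hr compound exposure at 37 C; tetraoctyl ammonium bromide served as positive control.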

[2] = qHTS assay to identify small molecule antagonists of the retinoid acid receptor (RAR) signaling pathway - cell viability counter screen (AID 1159551); also: nearly all actives have a fitted effect of over 35% in size
Outline: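 In this counter screen, the RARE-luciferase line C3RL4 was exposed for 6 h at 37 C and 5% CO2 to compounds with retinol at 1 uM final. Cellular ATP, read by luminescence, served as the viability measure.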

[3] = qHTS assay to identify small molecule antagonists of the retinoic acid receptor (RAR) signaling pathway (AID 1159552; also: nearly all actives have a fitted effect of over 50% in size; also: potency is read from the fitted curve at half-maximal effect)
Outline: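 Luminescent RARE reporter read-out in C3RL4 cells: 6 hr co-treatment at 37 C of test compounds with retinol at 1 uM final. Cells plated overnight beforehand; luciferase reagent incubated 30 min at room temperature before reading.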

[4] = target: Luciferin 4-monooxygenase (Photinus pyralis) (UniProt P08659); experiment: qHTS assay to identify small molecule inhibitors of firefly luciferase (AID 1224835); also: nearly all actives have a fitted effect of over 25% in size
Sequence of Luciferin 4-monooxygenase (Photinus pyralis) (P08659 whole entry, looked up): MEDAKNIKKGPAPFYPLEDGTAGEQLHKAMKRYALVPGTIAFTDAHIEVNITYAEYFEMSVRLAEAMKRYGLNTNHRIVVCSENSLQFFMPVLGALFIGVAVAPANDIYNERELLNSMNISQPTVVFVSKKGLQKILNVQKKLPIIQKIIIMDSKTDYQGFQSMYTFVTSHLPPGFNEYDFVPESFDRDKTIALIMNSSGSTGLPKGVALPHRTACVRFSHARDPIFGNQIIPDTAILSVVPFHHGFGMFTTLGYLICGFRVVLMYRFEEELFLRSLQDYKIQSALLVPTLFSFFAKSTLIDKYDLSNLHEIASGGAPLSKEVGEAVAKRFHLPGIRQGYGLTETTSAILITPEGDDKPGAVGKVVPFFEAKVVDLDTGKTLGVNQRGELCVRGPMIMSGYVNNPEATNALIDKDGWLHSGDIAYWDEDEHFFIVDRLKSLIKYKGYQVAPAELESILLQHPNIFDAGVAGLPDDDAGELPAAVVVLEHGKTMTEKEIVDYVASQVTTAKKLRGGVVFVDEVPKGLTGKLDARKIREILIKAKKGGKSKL
Outline: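 Inhibition of purified Photinus luciferase is measured by luminescence. Substrate levels (D-luciferin, ATP) sit at their KM values. Each compound is tested in a concentration series.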

[5] = qHTS assay to identify small molecule agonists of the constitutive androstane receptor (CAR) signaling pathway - cell viability counter screen (AID 1224836); also: nearly all actives have a fitted effect of over 45% in size; also: potency is read from the fitted curve at half-maximal effect
Outline: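 Cell viability multiplexed with the CAR agonist screen: CellTiter-Fluor fluorescence after 23 hr at 37 C. HepG2-CYP2B6-hCAR cells got compounds at 15 concentrations with PK11195 at 0.75 uM final.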

[6] = qHTS assay to identify small molecule antagonists of the constitutive androstane receptor (CAR) signaling pathway - cell viability counter screen (AID 1224837); also: nearly all actives have a fitted effect of over 45% in size; also: potency is read from the fitted curve at half-maximal effect
Outline: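 CITCO at 50 nM final was added alongside compounds (15 concentrations) to double-stable hCAR/CYP2B6-2.2kb HepG2 cells. Following 23 hr at 37 C, cell viability was quantified by CellTiter-Fluor fluorescence intensity.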

[7] = qHTS assay to identify small molecule agonists of the estrogen related receptor signaling pathway with the pleiotropic PPARgamma coactivator (PGC) from Tox21 10K library (AID 1224842); also: nearly all actives have a fitted effect of over 15% in size
Outline: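 Luminescence from One-Glo (30 min, room temperature) measured after PGC/ERR cells had 18 h at 37 C with pinned compound (23 nL in DMSO). Cells had been seeded at 2,000 per well and pre-incubated 6 h.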

[8] = qHTS assay to identify small molecule antagonists of the estrogen related receptor (ERR) signaling pathway from Tox21 library - cell viability counter screen (AID 1224834); also: nearly all actives have a fitted effect of over 30% in size; also: potency is read from the fitted curve at half-maximal effect
Outline: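 Counter screen run in ERR cells (2,000 cells/well): cells pre-incubated 6 h, then treated with compounds for 17.5 h at 37 C. Fluorescence was read 30 min after CellTiter-Fluor addition.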

[9] = qHTS assay to identify small molecule antagonists of the estrogen related receptor signaling pathway with the pleiotropic PPARgamma coactivator (PGC) from Tox21 10K library - cell viability counter screen (AID 1224840; active = well fitted cell-killing curve with a large enough effect in the repeat runs, not every such curve was filed as active; also: nearly all actives have a fitted effect of over 40% in size; also: potency is read from the fitted curve at half-maximal effect)
Outline: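 Readout: fluorescence intensity from CellTiter-Fluor after 30 min at 37 C/5% CO2. Preceded by 17.5 h treatment of PGC/ERR cells with DMSO-dissolved compounds, added 6 h post-seeding.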

[10] = target: Nuclear receptor subfamily 1 group I member 3 (Homo sapiens) (UniProt Q14994); experiment: qHTS assay to identify small molecule antagonists of the constitutive androstane receptor (CAR) signaling pathway (AID 1224838); also: nearly all actives have a fitted effect of over 40% in size; also: potency is read from the fitted curve at half-maximal effect
Sequence of Nuclear receptor subfamily 1 group I member 3 (Homo sapiens) (Q14994 whole entry, looked up): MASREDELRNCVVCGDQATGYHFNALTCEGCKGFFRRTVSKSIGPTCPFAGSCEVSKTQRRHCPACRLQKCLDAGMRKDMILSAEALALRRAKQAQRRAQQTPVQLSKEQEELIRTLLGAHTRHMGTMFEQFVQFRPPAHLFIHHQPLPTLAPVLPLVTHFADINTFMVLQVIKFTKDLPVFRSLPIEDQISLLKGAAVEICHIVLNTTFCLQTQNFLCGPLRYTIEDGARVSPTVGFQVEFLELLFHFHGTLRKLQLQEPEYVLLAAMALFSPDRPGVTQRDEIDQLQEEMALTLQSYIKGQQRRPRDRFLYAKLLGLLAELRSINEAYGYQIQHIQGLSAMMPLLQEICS
Outline: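 Inhibition of CITCO-driven (50 nM final) CYP2B6 reporter expression is measured in HepG2 cells stably carrying hCAR. Fifteen compound concentrations are applied for 24 h at 37 C, followed by luciferase luminescence.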

[11] = target: Nuclear receptor subfamily 1 group I member 3 (Homo sapiens) (UniProt Q14994); experiment: qHTS assay to identify small molecule agonists of the constitutive androstane receptor (CAR) signaling pathway (AID 1224839); also: nearly all actives have a fitted effect of over 15% in size; also: potency is read from the fitted curve at half-maximal effect
Outline: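 Luminescent ONE-Glo read-out after 24 hr, 37 C exposure of double-stable HepG2-CYP2B6-hCAR reporter cells to a 15-point compound series, in the presence of 0.75 uM PK11195 (final).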

[12] = qHTS assay to identify small molecule agonists of the retinoic acid receptor (RAR) signaling pathway (AID 1159553); details: C3RL4 RARE luciferase reporter, agonist, 6 h; activation: at 73.3 µM (top of the series)
Outline: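 In this cell-based screen, 1,000 C3RL4 cells per well were cultured overnight, dosed with test chemicals in DMSO for 6 hr, and assessed for RARE luciferase luminescence.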

[13] = qHTS assay to identify small molecule antagonists of the estrogen related receptor signaling pathway with the pleiotropic PPARgamma coactivator (PGC) from Tox21 10K library (AID 1224841; call rule not given here; also: actives are mostly falling curves and most rising ones were filed inactive; nearly all actives have a fitted effect of over 50% in size; also: potency is read from the fitted curve at half-maximal effect)
Outline: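 One-Glo luminescence, measured after half an hour at room temperature, quantified reporter output of PGC/ERR cells. These had been plated at 2,000 per well, incubated 6 h, dosed with compounds in DMSO, then kept 18 h at 37 C.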

[14] = qHTS assay to identify small molecule antagonists of the estrogen related receptor (ERR) signaling pathway - cell viability counter screen (AID 1224818)
Outline: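 Viability of ERR cells, CellTiter-Fluor fluorescence; 17.5 h compound exposure at 37 C, DMSO vehicle; 30 min reagent incubation at 37 C/5% CO2.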

[15] = qHTS assay to identify small molecule antagonists of the estrogen related receptor signaling pathway with the pleiotropic PPARgamma coactivator (PGC) cell viability counter screen (AID 1224822)
Outline: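 17.5 h compound treatment of PGC/ERR cells at 37 C; readout CellTiter-Fluor fluorescence; run alongside the PGC/ERR antagonist screen to flag cytotoxic compounds.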

SMILES	Potency [1]	Potency [2]	Potency [3]	Potency [4]	Potency [5]	Potency [6]	Potency [7]	Potency [8]	Potency [9]	Potency [10]	Potency [11]	Potency [12]	Potency [13]	outcome [14]	outcome [15]
COc1cc(N)c(Cl)cc1C(=O)NC1CCN(CCCOc2ccc(F)cc2)CC1OC (stereo not given)	inactive	inactive	inactive	inactive	inactive	inactive	inactive	–	–	–	–	–	–	–	–
COC(=O)CS	inactive	inactive	–	–	inactive	inactive	–	inactive	inactive	–	–	–	–	–	–
N#CCCN(CCO)CCO	inactive	inactive	–	inactive	inactive	inactive	–	inactive	inactive	inactive	inactive	–	–	–	–
CCOC(=O)[C@H](CCc1ccccc1)N[C@@H](C)C(=O)N(CC(=O)O)C1Cc2ccccc2C1	5.35 µM (active)	inactive	–	inactive	–	inactive	–	–	inactive	–	–	–	–	–	–
CC(C)=CCC/C(C)=C/CC/C(C)=C/C(=O)OCC(=O)[C@@]1(O)CC[C@H]2[C@@H]3CCC4=CC(=O)C=C[C@]4(C)[C@H]3[C@@H](O)C[C@@]21C	inactive	inactive	–	inactive	–	inactive	inactive	–	inactive	inactive	–	inactive	–	–	–
O=C1C(=O)c2ccccc2C(O)=C1C1CCC(c2ccc(Cl)cc2)CC1 (stereo not given)	inactive	inactive	–	inactive	–	–	inactive	inactive	inactive	–	–	–	–	–	–
O=C1c2ccccc2C(=O)N1CCc1noc(-c2ccc(CN3CCCCCC3)s2)n1	inactive	inactive	inactive	–	–	inactive	–	–	–	inactive	inactive	–	–	–	–
CCCCCCNC(=O)n1cc(F)c(=O)[nH]c1=O	inactive	–	inactive	inactive	inactive	inactive	inactive	inactive	inactive	2.11 µM (active)	inactive	inactive	inactive	–	–
CC(C)COCC(CN(Cc1ccccc1)c1ccccc1)N1CCCC1 (stereo not given)	19 µM (active)	–	–	inactive	29.8 µM (active)	29.8 µM (active)	–	26.6 µM (active)	29.8 µM (active)	18.8 µM (active)	inactive	–	–	inactive	inactive
CCCCC(CC)COP(=O)(O)O (stereo not given)	–	inactive	inactive	inactive	inactive	inactive	–	inactive	inactive	inactive	inactive	inactive	–	–	–
C[C@]12CC[C@@H]3c4ccc(O)cc4CC[C@H]3[C@@H]1CC[C@@H]2OC(=O)CCC1CCCC1	49 µM (active) and 26.8 µM (active)	inactive	61.1 µM (active) and inactive	–	–	inactive	inactive	61.1 µM (active) and inactive	61.1 µM (active) and inactive	inactive	15.4 µM (active)	–	inactive	–	–
C[C@@H](O[C@H]1OCCN(Cc2n[nH]c(=O)[nH]2)[C@H]1c1ccc(F)cc1)c1cc(C(F)(F)F)cc(C(F)(F)F)c1	19 µM (active)	–	26.6 µM (active)	inactive	–	inactive	–	26.6 µM (active)	–	–	–	–	29.8 µM (active)	–	–
CN1CCCC(n2nc(Cc3ccc(Cl)cc3)c3ccccc3c2=O)CC1 (stereo not given)	5.35 µM (active)	inactive	–	inactive	23.7 µM (active)	16.8 µM (active)	inactive	–	inactive	–	inactive	inactive	inactive	–	–

Source: PubChem BioAssay (Tox21)
